Test [1] deals with PRMT1 (protein arginine N-methyltransferase 1). As to the kind of experiment: PRMT1 binders on small-molecule microarrays, primary screen, biochemical, small-molecule microarray, 635 nm fluorescence (AID 1088).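 Note: binding of Prmt1 protein to compounds spotted on small-molecule microarray slides.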 The conditions noted are these: small-molecule microarray binding, higher = more signal.
The nature of test [2]: yeast growth modulation, basal conditions, primary screen, YJM789 clinical isolate, OD600, 24 h (AID 1089).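 Note: growth of clinical yeast isolate S. cerevisiae YJM 789 seeded 1000 cells per well; test concentration not given here.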 The conditions noted are these: S. cerevisiae YJM789 growth, higher = more signal, called active from +8 up or from −8 down.
Test [3] can be described thus: fission yeast growth modulation, primary screen, strain 972, OD600, 24 h, no modulator (AID 1090).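 Note: basal condition with compound alone and no growth modifier present; test concentration not given here.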 The conditions noted are these: S. pombe 972 growth, higher = more signal, called active from +8 up or from −8 down.
Test [4] in a line: S. cerevisiae growth modulation with rapamycin, primary screen, strain BY4716, OD600, 96 h (AID 1091). Note: test concentration not given here. The conditions noted are these: higher = more signal, called active from +8 up or from −8 down.
Test [5] concerns the target Torsin-1A-interacting protein 2 (Homo sapiens) (UniProt Q8NFQ8). Kind of test: LULL1 binders on small-molecule microarray, primary screen, cell lysate, human LULL1 lysate, 635/667 nm fluorescence (AID 1092).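 Note: probe is lysate of COS7 cells overexpressing human LULL1; score merges per-feature 667 nm fluorescence with signal-to-noise.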 Conditions: hLULL1 lysate binding, 635 nm fluorescence, higher = more signal.
Test [6] is described as follows: E. coli growth modulation, two-sided OD650, primary screen, E. coli filamentation project, strain DRC41, 24 h (AID 1093).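 Note: MC1000 strain lacking acrAB efflux and sulA so SOS filamentation is blocked; test concentration not given here.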 The conditions noted are these: OD650, 24 h, higher = more signal, called active from +8 up or from −8 down.
The nature of test [7]: small-molecule microarray binders of probe aLefty2, primary screen, biochemical, biotinylated probe, 635/667 nm fluorescence (AID 1094).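 Note: score merges spot fluorescence near 667 nm with spot signal-to-noise ratio.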 Conditions: higher = more signal.
Test [8] has as its system Noggin (protein binding on small-molecule microarray). As to the kind of experiment: Noggin binders on small-molecule microarray, primary screen, biochemical, 635/667 nm fluorescence (AID 1095).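 Note: score merges 667 nm feature fluorescence with signal to noise over triplicate slides.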 Conditions: 635 nm fluorescence, higher = more signal.
The target in test [9] is Neurogenic locus notch homolog protein 3 (Homo sapiens) (UniProt Q9UM47). Kind of test: NOTCH3 binders on small-molecule microarray, primary screen, biochemical, 635/667 nm fluorescence (AID 1096). Conditions: NOTCH3 binding, 635 nm fluorescence, higher = more signal.
A short description of test [10]: small-molecule microarray binders of probe aEGFR, primary screen, biochemical, biotinylated probe, 635/667 nm fluorescence (AID 1097).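 Note: probe is a biotinylated anti-EGFR antibody binding compounds printed on slides; score combines fluorescence near 667 nm and signal to noise of each spot.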 The conditions noted are these: higher = more signal.

This passage reports composite z-score and z-score results from PubChem BioAssay.

Calls of active or inactive are those of the source.

Sequence of Neurogenic locus notch homolog protein 3 (Homo sapiens) (Q9UM47 whole entry, looked up): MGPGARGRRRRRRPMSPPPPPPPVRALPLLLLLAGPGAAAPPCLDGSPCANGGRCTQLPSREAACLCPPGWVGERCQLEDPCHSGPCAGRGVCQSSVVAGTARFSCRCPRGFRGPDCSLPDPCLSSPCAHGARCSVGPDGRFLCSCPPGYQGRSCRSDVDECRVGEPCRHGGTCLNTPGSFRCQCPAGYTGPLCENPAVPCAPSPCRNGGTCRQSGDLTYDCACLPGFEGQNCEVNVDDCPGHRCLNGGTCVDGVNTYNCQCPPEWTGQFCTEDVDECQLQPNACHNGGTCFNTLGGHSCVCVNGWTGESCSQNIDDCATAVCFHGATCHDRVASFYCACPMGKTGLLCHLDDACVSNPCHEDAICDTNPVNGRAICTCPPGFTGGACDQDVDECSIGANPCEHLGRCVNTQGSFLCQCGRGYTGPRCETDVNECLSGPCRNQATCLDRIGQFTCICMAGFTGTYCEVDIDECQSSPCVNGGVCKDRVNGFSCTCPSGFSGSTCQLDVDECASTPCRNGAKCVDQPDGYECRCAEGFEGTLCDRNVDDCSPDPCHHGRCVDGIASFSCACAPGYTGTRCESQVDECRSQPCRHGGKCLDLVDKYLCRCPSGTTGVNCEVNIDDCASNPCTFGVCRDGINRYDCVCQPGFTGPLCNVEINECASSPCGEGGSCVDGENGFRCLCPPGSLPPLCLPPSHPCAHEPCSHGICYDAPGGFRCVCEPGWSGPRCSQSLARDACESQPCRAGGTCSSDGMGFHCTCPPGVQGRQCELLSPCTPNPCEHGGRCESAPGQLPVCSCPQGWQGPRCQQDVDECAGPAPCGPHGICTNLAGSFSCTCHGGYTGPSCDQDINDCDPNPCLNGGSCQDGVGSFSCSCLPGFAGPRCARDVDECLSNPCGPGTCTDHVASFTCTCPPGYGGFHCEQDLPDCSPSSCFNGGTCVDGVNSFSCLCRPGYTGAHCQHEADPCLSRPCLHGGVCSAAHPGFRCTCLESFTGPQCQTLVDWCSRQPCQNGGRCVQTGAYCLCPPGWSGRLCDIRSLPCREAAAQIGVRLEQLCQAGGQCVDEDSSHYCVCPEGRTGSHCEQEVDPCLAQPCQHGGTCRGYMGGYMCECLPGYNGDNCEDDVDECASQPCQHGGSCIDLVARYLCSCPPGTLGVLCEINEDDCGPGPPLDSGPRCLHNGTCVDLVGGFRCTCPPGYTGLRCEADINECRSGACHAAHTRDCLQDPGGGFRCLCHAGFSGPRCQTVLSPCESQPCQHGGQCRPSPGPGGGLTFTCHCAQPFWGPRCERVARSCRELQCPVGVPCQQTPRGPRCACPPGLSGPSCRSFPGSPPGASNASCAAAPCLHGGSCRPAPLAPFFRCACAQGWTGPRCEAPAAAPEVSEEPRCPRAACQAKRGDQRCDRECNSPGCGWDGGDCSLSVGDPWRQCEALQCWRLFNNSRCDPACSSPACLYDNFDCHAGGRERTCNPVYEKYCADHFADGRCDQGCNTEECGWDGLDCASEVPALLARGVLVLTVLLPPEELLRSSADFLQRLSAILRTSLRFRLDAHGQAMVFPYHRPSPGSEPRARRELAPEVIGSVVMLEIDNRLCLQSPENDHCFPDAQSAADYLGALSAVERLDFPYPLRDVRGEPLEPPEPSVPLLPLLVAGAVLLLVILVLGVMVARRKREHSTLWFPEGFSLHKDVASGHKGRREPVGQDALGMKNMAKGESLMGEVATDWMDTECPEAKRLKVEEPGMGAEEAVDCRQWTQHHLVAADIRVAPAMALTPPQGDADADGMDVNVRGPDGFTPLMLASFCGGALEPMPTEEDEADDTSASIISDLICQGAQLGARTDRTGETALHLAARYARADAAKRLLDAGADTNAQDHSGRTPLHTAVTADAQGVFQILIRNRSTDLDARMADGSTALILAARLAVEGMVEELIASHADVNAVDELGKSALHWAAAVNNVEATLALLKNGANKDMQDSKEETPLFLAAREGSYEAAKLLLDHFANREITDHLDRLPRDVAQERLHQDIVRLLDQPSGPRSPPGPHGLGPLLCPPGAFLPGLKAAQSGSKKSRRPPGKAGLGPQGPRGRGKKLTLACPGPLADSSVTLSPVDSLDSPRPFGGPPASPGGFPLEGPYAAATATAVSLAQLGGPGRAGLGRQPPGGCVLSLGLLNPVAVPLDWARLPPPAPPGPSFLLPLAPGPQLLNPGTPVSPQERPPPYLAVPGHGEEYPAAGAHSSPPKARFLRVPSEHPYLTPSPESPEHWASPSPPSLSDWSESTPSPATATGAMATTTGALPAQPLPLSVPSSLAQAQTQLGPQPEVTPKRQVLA
Sequence of Torsin-1A-interacting protein 2 (Homo sapiens) (Q8NFQ8 whole entry, looked up): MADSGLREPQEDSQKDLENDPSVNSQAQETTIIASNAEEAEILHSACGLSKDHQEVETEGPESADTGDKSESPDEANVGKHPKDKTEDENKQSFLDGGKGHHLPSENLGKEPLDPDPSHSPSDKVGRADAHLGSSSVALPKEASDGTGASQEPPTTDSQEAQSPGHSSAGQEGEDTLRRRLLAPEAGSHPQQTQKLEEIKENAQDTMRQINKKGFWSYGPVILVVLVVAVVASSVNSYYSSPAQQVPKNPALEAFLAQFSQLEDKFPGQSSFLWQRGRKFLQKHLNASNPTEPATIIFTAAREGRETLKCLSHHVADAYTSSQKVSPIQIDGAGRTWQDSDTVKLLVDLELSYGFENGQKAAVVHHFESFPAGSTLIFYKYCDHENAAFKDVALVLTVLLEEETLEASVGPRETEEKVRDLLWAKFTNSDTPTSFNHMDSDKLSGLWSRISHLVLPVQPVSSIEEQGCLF

As for `O=C1O[C@H](c2ccccc2)[C@H](c2ccccc2)N2[C@H]1[C@@H](C(=O)N1CCN(c3ncccn3)CC1)[C@]1(C(=O)Nc3ccc(C#CC4=CCCCC4)cc31)[C@H]2c1ccccc1OCCO`, the composite z-score is 1.53 in test [1]; 2.65 in test [5]; 0.276 in [7]; 0.922 in [8]; 1.07 in [9]; -0.0493 in test [10]. For the same compound, the z-score was 1.08 (inactive) in test [2], 0.759 (inactive) in [3], 3.51 (inactive) in test [4] and 0.071 (inactive) in test [6].

For `O=C1OCCC=C[C@H]2OC34C=CCN(CCN5CCOCC5)C(=O)[C@H]3N(CCCCCO)C(=O)[C@@H]4C12` (stereo not given in full), the composite z-score was 1.48 in test [1]; 3.34 in test [5]; -0.138 in [7]; 0.0669 in [8]; 0.193 in test [9]; -0.158 in test [10]. Moreover, the z-score in test [2] is -0.776 (inactive); in test [3] it was -0.0455 (inactive); in test [4], -0.379 (inactive); in test [6] it was 0.444 (inactive).

With `O=C1O[C@@H](c2ccccc2)[C@@H](c2ccccc2)N2[C@@H](c3ccc(OCCO)cc3)[C@]3(C(=O)Nc4ccc(C#CC5=CCCCC5)cc43)[C@@H](C(=O)N3CCCCCCC3)[C@H]12`, the composite z-score in test [1] amounted to 1.53; in test [5] it was 3.98; in test [7] it was 1.6; in [8] it was 1.78; in [9], 1.03; in test [10] it was 1.26. For the same compound, the z-score in [2] is 1.1 (inactive); in test [3], -1.09 (inactive); in [4], 2.13 (inactive); in test [6], 0.29 (inactive).

Take `COC(=O)C(CC#Cc1ccc2c(c1)[C@]1(C(=O)N2)[C@H](c2ccc(O)cc2)N2[C@H](c3ccccc3)[C@H](c3ccccc3)OC(=O)[C@H]2[C@@H]1C(=O)N1CCN(c2ncccn2)CC1)C(=O)OC`: the composite z-score amounted to 1.55 in test [1]; 3.21 in test [5]; 0.107 in test [7]; 0.24 in test [8]; 0.975 in test [9]; 0.0167 in test [10]. Besides, the z-score in test [2] was 1.07 (inactive); in test [3] it was 0.516 (inactive); in [4], 1.93 (inactive); in test [6] it was 0.248 (inactive).

As to `CCCCCN1CC=CC23O[C@@H]4C=CCOC(=O)[C@@H]4[C@H]2C(=O)N(C(C)CO)[C@@H]3C1=O` (stereo not given in full), the composite z-score in [1] was -0.508; in [5], -0.952; in test [7], -0.174; in test [8], -1; in test [9] it was -0.553; in [10] it was -0.296. Besides, the z-score is -0.076 (inactive) in [2], -0.226 (inactive) in test [3], 0.0795 (inactive) in [4] and 0.266 (inactive) in [6].

With `COCC(=C=CC[C@H](O)c1cccc(OCCO)c1)CCO`, the composite z-score in [1] was 1.47; in test [5] it was 2.12; in [7] it was -0.185; in test [8], 0.69; in [9] it was 0.898; in test [10] it was -0.112. Besides, the z-score in test [2] was -0.45 (inactive); in test [3], -0.19 (inactive); in test [4], -0.55 (inactive); in [6] it was 0.0234 (inactive).

For the compound `CC(=O)NCCCC[C@@H]1NC(=O)[C@H]2C[C@@H](C(=O)NCCCCCNC(=O)CS)[C@@H](c3ccc(O)cc3)N2C1=O`, the composite z-score was 0.524 in test [1]; 1.69 in test [5]; -0.0727 in test [7]; -0.309 in [8]; -0.527 in [9]; -0.171 in test [10]. The z-score in [2] is 1.16 (inactive); in test [3] it was 0.0772 (inactive); in test [4], 1.76 (inactive); in test [6] it was 0.358 (inactive).

Consider `CC#CC(=O)Oc1ccc(Br)cc1C=CC(=O)OCC`, for which the composite z-score in test [1] was 0.162; in [5] it was 1.18; in test [7], 0.188; in test [8] it was -0.157; in [9], 0.0254; in test [10], -0.0765. Besides, the z-score was -23.6 (active) in test [2], -16 (active) in [3], -2.38 (inactive) in [4] and -0.0056 (inactive) in [6].

As to `CS(=O)(=O)CCOC(=O)C1=CC(CCCO)=CC(C2CC2)N(Cc2cc3c(cc2Br)OCO3)C=C1C(=O)OCCS(C)(=O)=O` (stereo not given), the composite z-score in [1] stood at 1.37; in test [5], 1.84; in [7] it was 0.0723; in [8] it was 0.39; in test [9], 0.533; in test [10] it was 0.0423. Besides, the z-score was -0.955 (inactive) in test [2], -1.87 (inactive) in [3], -1.32 (inactive) in test [4] and 0.102 (inactive) in test [6].

On to `O=C1C2C=CC(C(O)c3ccc(-c4ccccc4)s3)N(Nc3ccccc3)C2C(=O)N1c1ccccc1` (stereo not given), for which the composite z-score in [1] was 1.26; in test [5], 4.34; in test [7] it was 0.0711; in test [8], 0.182; in test [9], 1.11; in [10], -0.0565. For the same compound, the z-score in test [2] was -0.307 (inactive); in test [3] it was 1.63 (inactive); in test [4], 0.355 (inactive); in [6], -0.579 (inactive).

Consider `CN(C)CCCC[C@@H]1NC(=O)[C@H]2C[C@@H](C(=O)NCCCCCN)[C@@H](c3cccc(OCCO)c3)N2C1=O`, for which the composite z-score in test [1] came to 1.54; in [5], 2.26; in test [7] it was 0.801; in [8], 1.38; in test [9] it was 0.339; in test [10] it was 0.374. In addition, the z-score in [2] was -0.717 (inactive); in test [3] it was -5.79 (inactive); in test [4], -0.503 (inactive); in test [6] it was 1.04 (inactive).

For `COc1ccc([Si](C)(C)[C@H]2[C@H](CC(=O)N3CCC[C@H]3CO)O[C@@]3(C(=O)N(Cc4cccc(N5CCOC5=O)c4)c4ccccc43)[C@@H]2C)cc1`, the composite z-score in test [1] is 1.55; in [5] it was 1.02; in [7], -0.23; in test [8], 1.28; in test [9] it was 1.11; in test [10] it was -0.0271. Moreover, the z-score in [2] is -1.53 (inactive); in test [3], 0.239 (inactive); in test [4], -1.71 (inactive); in [6], 1.78 (inactive).

For `COC(=O)[C@@]1(Cc2ccc(OC)cc2)[C@H]2c3cc(C(=O)N4CCCC4)n(CCSCCO)c3C[C@H]2CN1C(=O)c1ccccc1`, the composite z-score in test [1] was 0.416; in [5], 3.38; in test [7], 0.172; in [8], -0.492; in test [9], 0.671; in test [10], 0.157. Further, the z-score in [2] was 0.786 (inactive); in test [3], 1.72 (inactive); in [4] it was 1.25 (inactive); in [6], -0.647 (inactive).

In the case of `NCCCCCCNC(=O)[C@H]1C[C@H]2C(=O)N[C@@H](Cc3ccccc3)C(=O)N2[C@H]1c1cccc(OCCO)c1`, the composite z-score in test [1] was found to be 0.753; in test [5] it was 1.66; in test [7] it was 0.255; in [8], 0.337; in test [9], 0.347; in test [10] it was 0.0562. For the same compound, the z-score in test [2] is 0.106 (inactive); in [3] it was 0.269 (inactive); in test [4], -0.689 (inactive); in test [6], 0.524 (inactive).
